Screening data: PubChem, National Center for Advancing Translational Sciences (NCATS)
Rows were chosen to be rich in hits. Some 6.5% of all compounds tested hit in one or more screens of this group.
HCMV antiviral: blocks human cytomegalovirus replication; HFF cells, HCMV-luciferase reporter, 72 h; active compounds read low; hit rate 4.5% among 410,000; activity change, negative = inhibition, % at 57.5 µM; AID 1259415; in the data active means activity change below about -60%; inconclusive means no clear call, values can overlap the other calls; inactive means above about -39%
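After 16 h attachment at 37C, HFF cells received test compound and HCMV-luciferase (1 PFU/cell); reporter luminescence read 72 h later, data normalized against buffer-only and known inhibitor Salinomycin.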
Lassa entry inh: inhibitors of Lassa virus binding or cell entry; Potency, µM (series often up to 37.9 µM), inactives show at the highest dose activity change, negative = inhibition, usual class: inhibitors; hit rate 1.2% among 300,000; Lassa virus pseudotype entry inhibition, cell reporter; AID 540256; calls by dose curve; tested in HEK293 cells; further: potency means the concentration at half of the fitted maximal effect; nearly all actives have a fitted effect of over 50% in size
FMDV antiviral: antivirals against foot and mouth disease virus. FMDV antiviral cell-based qHTS. hit rate 1.2% among 410,000. Potency, µM (top dose mostly 57.9 µM), for the others: top-dose activity change, negative = inhibition, hits mostly inhibitors; calls by dose curve; tested in HEK293T cells; further: read-out not given here; potency means the concentration at half of the fitted maximal effect; nearly all actives have a fitted effect of over 45% in size
VACV mCherry inh: vaccinia inhibition (mCherry reporter) | Vaccinia virus mCherry reporter infection, fluorescence | Potency, µM (highest dose often 36.5 µM), without a hit: top-dose activity change, negative = inhibition, actives largely listed as inhibitors | hit rate 0.63% among 310,000 | AID 720579; calls by dose curve; tested in A549 cells; further: potency means the concentration at half of the fitted maximal effect; nearly all actives have a fitted effect of over 35% in size
MARV entry inh: Marburg virus entry inhibition; Potency, µM (titrated, usually from 37.8 µM), for the others: at the top dose activity change, negative = inhibition, most hits filed as inhibitors; hit rate 1.8% among 300,000; Marburg virus pseudotyped entry inhibition, cell reporter; calls by dose curve; tested in HEK293 cells; further: potency means the concentration at half of the fitted maximal effect
VACV Venus inh: vaccinia inhibition (Venus reporter) | Vaccinia virus Venus reporter expression, fluorescence | Potency, µM (top dose mostly 36.5 µM), for inactives: at the highest dose activity change, negative = inhibition, most hits filed as inhibitors | hit rate 0.46% among 330,000; calls by dose curve; tested in A549 cells; further: potency means the concentration at half of the fitted maximal effect; nearly all actives have a fitted effect of over 30% in size
Active calls of the source: *; i = inactive; ? = inconclusive; / = no result given; ! = not active in a repeat; [ ] = another dose, or the depositor's remark. On the % scale 0 is the no-effect control and ±100 the full control effect.

SMILES | HCMV antiviral | Lassa entry inh | FMDV antiviral | VACV mCherry inh | MARV entry inh | VACV Venus inh
COc1cc(CNc2ccc(N3CCCCC3)cc2)ccc1OCC(=O)NC(C)(C)C | -86.1* | ? | ? | ? | ? | 15.2%
CNCCCOc1ccc(C(C)(C)c2ccccc2)cc1 | / | / | / | / | 0.0% | /
Cc1csc(NCC(=O)c2c(C)[nH]c3ccccc23)n1 | / | / | / | -19.1% | / | -22.3%
Cn1cc(Cl)cc1-c1ncc(Cc2c[nH]c(N)[n+]2C)o1 | -11.5 | / | / | / | / | /
COc1cccc(CNC(=O)c2ccc3nc(-c4ccc(F)cc4)c(-c4ccc(F)cc4)nc3c2)c1 | -23.1 | ? | -28.8% | -24.4% | / | -20.3%
O=C(NC1CCCCC1)C(c1ccccn1)N(C(=O)Cc1cccs1)c1ccc(Cl)cc1 (centres undefined) | -21.5 | -26.9% | 18.3% | / | 10.3µM* | /
CN(Cc1nc2ccccc2c(=O)[nH]1)C(=O)c1ccc(S(=O)(=O)N(C)C)cc1 | -12.9 | 11.9% | -11.2% | / | 4.4% | /
COc1ccccc1C1CCCN1Cc1nc(-c2cc3c(cc2Cl)OCO3)oc1C (centres undefined) | -24.4 | ? | -19.5% | ? | ? | -0.6%
CC1CCN(C(=O)c2ccc([N+](=O)[O-])o2)CC1 | -8.5 | 6.8% | -7.9% | -15.6% | 1.4%[46.1 µM] | -26.7%
O=C(c1ccc(Br)o1)N1CCN(c2ccc3nnc(-c4ccccc4)n3n2)CC1 | -72.3* | / | ? | -18.2% | / | -24.0%
CC(C)(C)c1ccc(-c2noc(CCC(=O)NCc3ccco3)n2)cc1 | -81.2* | ? | -8.4% | -0.1% | ? | ?
Cc1ccc2nc(N3CCN(S(=O)(=O)c4ccc(C)c(Cl)c4)CC3)c(C#N)cc2c1 | -39.6 | ? | 0.7% | / | 4.61µM* | /
COc1ccc2nc(C)cc(SCC(=O)N/N=C/c3cccc4ccccc34)c2c1 | -68.2* | 13µM* | -19.6% | / | ? | /
Cc1ccc(C2=Nc3ccccc3N(CC(=O)NCc3ccc(F)cc3)C(=O)C2)cc1C | 1.3 | 1.2%[46.1 µM] | 12.2% | ? | / | -20.0%
O=c1[nH]c2ccccc2n1C1CCN(CCCC(c2ccc(F)cc2)c2ccc(F)cc2)CC1 | ? | 10.3µM*! | ? | -13.9% | 11.6µM*! | ?
COc1cc2c(=O)c(C(=O)c3ccc(C)c(C)c3)cn(Cc3ccccc3F)c2cc1OC | -71.7* | ? | ? | -17.5% | ? | -7.8%
CCCCCCCCN(CCCCCCCC)c1ccc(/C=C/c2ccnc3ccccc23)cc1 | / | / | / | 32.9% | / | 17.4%
c1coc(CNc2nc3ccccc3s2)c1 | 127.4 | ? | 85.1% | -23.0% | ? | -18.5%
CCOC(=O)c1ccc(NC(=S)N(CCCN2CCCCC2)Cc2ccco2)cc1 | ? | -17.2% | -1.9% | -15.2% | 12.6µM* | -14.6%
COc1ccc(NC(=O)C2CCN(c3nc(-c4ccc(OC)cc4)no3)CC2)cc1 | -20.6 | / | -21.9% | -7.8% | / | -10.2%
O=C(CSc1nc(=O)n(Cc2ccco2)c2c1CCC2)NCc1ccccc1Cl | -14.0 | 2.1%[46.1 µM] | 17.1% | -24.2% | / | -20.9%
COc1ccc(NC(=O)c2ccc(S(=O)(=O)N(C)c3ccccc3)cc2)cc1S(=O)(=O)N1CCOCC1 | ? | / | 15.8µM* | ? | / | ?
O=C(COC(=O)c1ccccc1C(=O)c1ccccc1)NCCc1ccccc1 | -19.2 | -5.4% | -2.1% | -8.3% | -20.3%[46.1 µM] | -0.7%
NS(=O)(=O)c1ccc(N=Nc2c(O)[nH]c3ccc(C(=O)NCCc4cnc[nH]4)cc23)cc1 | / | 4.99µM* | / | / | / | /
CC1=C[C@@H](COCc2ccccc2)O[C@@]2(C1)C(=O)N(Cc1ccccc1C(F)(F)F)c1ccccc12 | / | / | / | / | 4.8%[14.2 µM] | /
SMILES | HCMV antiviral | Lassa entry inh | FMDV antiviral | VACV mCherry inh | MARV entry inh | VACV Venus inh
COCCN(C(=O)c1csnn1)C(C(=O)NC1CCCCC1)c1ccccc1 (centres undefined) | 42.0 | 10.7%[46.1 µM] | -6.6% | i | -4.9%[46.1 µM] | -4.5%
CCc1cccc(C)c1NC(=O)c1cccc(C(=O)Nc2c(C)cccc2CC)c1 | -15.6 | -26.8%[46.1 µM] | -14.9% | -1.8% | / | 1.3%
CC(C)c1ccc2c(c1)C(N1CCN(C)CC1)Cc1cccnc1S2 (centres undefined) | 4.0 | -9.6%[46.1 µM] | -21.0% | -4.8% | 11.2µM* | -10.6%
CCSc1ccc(-c2cc(NC=O)c3ncc(-c4cccc(C(=O)NCCN(C)C)c4)n3c2)cc1 | -21.2 | / | -14.8% | 11.7% | / | -5.3%
COc1ccc(CNc2nc(N)nc3nc[nH]c23)cc1 | / | / | / | -12.2% | / | -16.6%
C=CCC[C@H](Cc1ccc(F)cc1)C(=O)OC[C@H](Cc1c[nH]c2ccccc12)NC(=O)[C@@H](CC=C)CC(=O)N(CCO)Cc1ccccc1 | 81.1 | / | 39.8µM* | ? | / | 11.2µM*
CSc1ccc(/C=C/c2ccc3cccc(O)c3n2)cc1 | -66.1* | ? | -59.2% | -23.2% | 2.51µM* | 5.2%
Cc1ccc(S(=O)(=O)Nc2ccc(NC(=O)Nc3cccc(C(F)(F)F)c3)cc2)cc1 | -61.6* | ? | ? | 11.2µM* | ? | ?
COCCCn1c(SCC(=O)Nc2ccc(C(=O)OC)cc2)nc2ccccc2c1=O | -20.6 | ? | 21.9% | / | -17.7% | /
CS(=O)(=O)N1CCN(c2ccc(NC(=O)c3cc4ccccc4o3)cc2)CC1 | -17.5 | / | 0.0% | / | / | /
Clc1ccc(C(c2ccccc2)c2c[nH]c3ccccc23)s1 (centres undefined) | -66.6* | -0.1%[46.1 µM] | 0.0% | -24.6% | / | -19.6%
CCc1nn2cc(C(=O)c3cc(Cl)ccc3O)cnc2c1-c1ccc(F)cc1 | -70.1* | ? | ? | -14.1% | -1.8% | -6.0%
CCN(CC)S(=O)(=O)c1ccc(NC(=O)Nc2cccc(C(F)(F)F)c2)cc1 | -105.1* | ? | ? | / | ? | /
COC(=O)[C@@H](O)CC[C@@H](C)Cc1c(OC)c(OC)c(C)c(OC)c1OC | / | / | / | / | -18.4%[14.2 µM] | /
CCCCC(=NCCc1c(C)[nH]c2ccc(OC)cc12)C1=C(O)CC(c2ccccc2)CC1=O (centres undefined) | -27.2 | ? | ? | ? | 7.94µM* | -24.4%
NN(CCO)C(=S)Nc1ccc(Cl)cc1 | 72.9 | -0.2%[46.1 µM] | -6.7% | 10µM* | 25.3%[46.1 µM] | ?
COCCCNC(=O)c1ccc(Cn2c(=O)c3ccccc3n(Cc3ccccc3C)c2=O)cc1 | -95.5*! | -27.9%[46.1 µM] | -2.7% | ? | ? | ?
CCOC(=O)c1ccc(NC(=O)C2=C(C)Nc3nc(SCc4ccc(Cl)cc4)nn3C2c2ccc(OC)cc2)cc1 (centres undefined) | 3.8 | -14.4%[46.1 µM] | -12.3% | -3.6% | 0.1%[46.1 µM] | -8.1%
CN(C(=O)Cn1cc([N+](=O)[O-])ccc1=O)C1CCCCC1 | 0.2 | 8.9% | -18.2% | -11.8% | 1.26µM* | 3.6%
Cc1ccc(S(=O)(=O)Nc2cc(Cl)c3oc4c(c3c2)CCCC4)cc1 | -1.9 | -23.1%[46.1 µM] | 40.5% | -13.0% | / | -6.6%
